HSF1 inhib – HSF1 inhibitors in luciferase reporter cells, primary screen, cell-based, NIH3T3, luminescence; NIH3T3-HGL HSE-luciferase, MG132-induced, luminescence 8 h; hits give low values; activity change, negative = inhibition, % at 7.5 µM (by protocol); 300,000 compounds, 0.77% hits;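 active means more than half of replicate wells show activity change below -50%, luminescence cut by over half; inconclusive means some wells, but at most half, below -50%; inactive means no replicate well below -50%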;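 further: luciferase reports HSF-1 transcriptional activity via heat shock element; 0% = median of DMSO wells and -100% = zero luminescence signal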
HSP90 refold inh – HSP90 inhibitors, primary screen, cell lysate, luminescence | inhibition, % at 5.6 µM | 290,000 compounds, 0.91% hits | Heat shock protein HSP 90 (rabbit reticulocyte lysate; luciferase refolding) | AID 1789, 2009 | Rabbit reticulocyte lysate, luciferase refolding luminescence, 3 h;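 active means inhibition above the screen-wide mean plus 3 SD, computed separately per campaign, cut at about 16% in these data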;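 further: 0% = DMSO wells and 100% = 60 µM geldanamycin wells; inhibitors lower the luminescence because luciferase stays unfolded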
pCIP destab – p/CIP-EGFP fusion destabilizers, primary screen, fluorescence, F442A cells; Q05BA5; 16 h; decrease of EGFP signal, % at 10 µM; 290,000 compounds, 0.01% hits; AID 1984, 2009;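 active means EGFP signal decrease of at least 30% at 10 µM or well 3 SD below plate mean, unless failing retest; inactive means the rest, including hits failing retest or dose response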
HSF-1 act – HSF-1 activators, primary screen, NIH3T3-HGL cells, MG132 stress, luminescence, single point | NIH3T3-HGL HSF-1 luciferase reporter, 8 h; 100% = twice DMSO control signal | activation, % at 9 µM | 300,000 compounds, 1.7% hits;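 active means mean replicate activation of at least 50% with a set share of replicates each reaching 50%; inconclusive means only one of those two conditions met; inactive means mean below 50% and too few replicates reaching it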;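 further: 0% = median of the neutral control wells and 100% = twice that signal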
NALP1 yeast inh – NALP1 inflammasome inhibitors in reconstituted yeast, colorimetric, S. cerevisiae, triplicate retest; S. cerevisiae NALP1/ASC/caspase-1 growth, X-gal OD620, 72 h; inhibition, % at 10 µM; 280,000 compounds, 0.61% hits; AID 2071, 2009; in the data active means inhibition mostly above about 24%, no sharp cut-off; inactive means mostly below about 32%
Hsp70 act – Hsp70 transcriptional activators, primary screen, cell-based, HeLa, Hsp70 promoter luciferase, luminescence, 10 µM; 200,000 compounds, 0.04% hits; activation, % at 10 µM; HeLa Hsp70 promoter luciferase reporter; scaled: vehicle 0, proteasome-inhibitor control 100%; AID 1203, 2008;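 active means activation above the mean across all tested compounds plus 3 SD, cutoff set per campaign, cut at about 5.5% in these data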;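 further: 100% = MG132 at 30 µM as the positive control and 0% = DMSO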
An asterisk follows results filed as active; u = inconclusive; x = no result given. Only some compounds are listed: those with a hit (about 3.8% of all), similar ones and a draw of the others.

SMILES	HSF1 inhib	HSP90 refold inh	pCIP destab	HSF-1 act	NALP1 yeast inh	Hsp70 act
COCc1cc(=O)[nH]c(Nc2nc3ccccc3o2)n1	52.2	2.8	5.0	83.8*	-11.5	-0.1
COC(=O)C1CCN(C(=O)/C=C/c2ccc(OC)cc2)CC1	9.6	-5.8	3.1	24.4	32.4	-0.1
O=C(C1=C[C@H](c2coc3ccccc3c2=O)C[C@H](OCc2ccc(CO)cc2)O1)N1CCN(Cc2ccc3c(c2)OCO3)CC1	2.7	8.7	-1.9	13.6	20.5*	0.1
CCOC(=O)C(=O)Nc1nccs1	-5.9	-3.7	-2.4	3.5	6.5	-0.4
O=C(C(=O)N1CCN(Cc2ccc3c(c2)OCO3)CC1)c1c[nH]c2ccccc12	5.1	8.5	3.0	6.4	8.4	x
CN1CCN(c2ccc(Nc3ccnc4cc(Cl)ccc34)cc2)CC1	21.6	0.1	-4.3	52.0*	x	x
CCOC(=O)Nc1ccc(C(=O)Oc2ccccc2)c(O)c1	42.1	0.5	-6.9	68.0*	2.4	0.2
O=C(Nc1cccc(/C=C/c2nc3ccccc3c(=O)[nH]2)c1)c1ccccc1Cl	26.9	0.2	1.2	25.7	12.2	x
COc1ccc(C2C3=C(N=C4SCC(=O)N42)c2ccccc2CC3)cc1 (stereo not drawn)	x	3.5	10.3	x	38.4*	-0.5
Cc1cc(SCC(=O)Nc2cccc(S(=O)(=O)NC3=NCCCCC3)c2)c(C)cc1Br	18.0	-0.1	-5.1	37.6	27.0	0.0
Cc1ccc(C(=O)CC2(O)C(=O)N(C)c3ccccc32)s1 (stereo not drawn)	11.3	-2.2	20.8	1.2	13.8	-0.1
Cc1cc(C)c(NN=c2c(=O)c3ccccc3c2=O)c(C)c1	25.3	5.4	14.4	67.3*	9.0	-0.1
Cc1c(C)c2cc(Cl)c(OCC(=O)N3CCN(c4ccc(F)cc4)CC3)cc2oc1=O	-7.4	2.6	-11.3	-26.6	12.0	x
CC(=O)N1N=C(c2ccccc2)CC1c1ccccc1[N+](=O)[O-] (stereo not drawn)	76.3	1.8	9.9	109.4*	0.5	-0.1
CCc1ccc(NC(=O)c2cc(Br)ccc2Br)cc1	11.2	-4.8	-3.8	16.1	42.0*	-0.2
Cc1c(C(=O)/C=C/c2cccs2)oc2ccc(F)cc12	38.3	6.9	-1.4	106.0*	6.9	-0.1
COc1cc(C=Nc2cccc(C)c2)c(O)c([N+](=O)[O-])c1	-1.8	0.0	-5.6	8.7	49.0*	-0.3
CCc1ccc(OC(C)C(=O)N(Cc2ccco2)C2CCS(=O)(=O)C2)cc1 (stereo not drawn)	-83.0*	0.6	-2.3	-86.3	0.6	x
O=C(O)CCSc1nnc(-c2ccc3c(c2)OCO3)o1	-52.1*	16.1*	-16.2	-59.6	2.2	-0.3
COc1cc(NC(=O)c2ccc(Cl)cc2)c(OC)cc1NC(=O)CN1CCOCC1	17.3	-2.3	-11.3	20.7	-11.6	0.3
O=C(NNc1cccc(Cl)n1)Nc1ccc(Cl)cc1	32.6	-11.3	9.1	77.3*	2.8	-0.2
Cc1ccc(N2C(=O)N(CC(=O)Nc3cccc(C)c3C)C(=O)C2C)cc1 (stereo not drawn)	2.8	x	x	-3.8	x	x
COc1ccccc1CNC(=O)N1CCN(c2ccccc2)CC1	-3.6	2.5	-2.9	-5.2	8.4	x
CC(/C=N/NC(=O)c1cc(-c2ccc(C)o2)[nH]n1)=C\c1ccccc1	-6.8	2.9	1.7	14.6	27.3	-0.2
CC(C)(C)Cc1nnc(NC(=O)CCc2ccccc2)s1	2.9	-1.8	-8.4	4.4	-2.6	x
O=C1S/C(=C/c2ccc(N3CCOCC3)o2)C(=O)N1Cc1ccc(F)cc1	102.9	1.4	-23.8	154.9*	9.0	-0.2
CC(NC(=O)c1ccccc1Br)c1ccc2c(c1)CCCC2 (stereo not drawn)	20.8	3.1	-5.1	59.4*	7.3	-0.3
Cc1ccc(NS(=O)(=O)c2cc3[nH]c(=O)c(=O)[nH]c3cc2C)c(C)c1	-4.2	1.4	-0.5	6.7	10.8	x
COc1cccc(C(=O)N2CCN(c3ncccn3)CC2)c1	5.2	-1.5	-13.7	5.6	-7.4	-0.4
